HepG2 tox = qHTS for Inhibitors of TGF-b: Cytotox Counterscreen | HepG2 CAGA-GFP viability, ATP luminescence, 18 h | Potency, µM (doses to about 46.1 µM), actives largely listed as cytotoxic | 0.76% of 410,000 active | AID 588856, 2011
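HepG2 CAGA-GFP cells (1000/well, DMEM with 1% FBS) received compound, then TGF-beta at 500 pg/mL final, and were incubated 18 hours at 37 degrees C. Viability was read by CellTiter-Glo luminescence. Media-only wells were set as complete cell-killing and DMSO as no toxicity.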
TGFb inhibitor = qHTS for Inhibitors of TGF-b; HepG2 CAGA-GFP TGF-b/SMAD3 reporter, GFP fluorescence, 18 h; TGF-beta stimulated, 500 pg/mL final; Potency, µM (highest dose often 46.1 µM), actives largely listed as inhibitors; 1.2% of 410,000 active; AID 588855, 2011; note: nearly all actives have a fitted effect of over 65% in size
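Cell-based qHTS in HEPG2 carrying a CAGA-GFP Smad reporter; compounds added before 500 pg/mL final TGF-beta, 18 h incubation at 37 degrees C, GFP fluorescence quantified per cell by imaging cytometry.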
ATXN viability = Viability Counterscreen for Primary qHTS for Inhibitors of ATXN expression | S2 cells (HEK-293 line with an ATXN2-luciferase reporter) viability, CellTiter-Fluor protease fluorescence, 24 h | Potency, µM (titrated, usually from 56.7 µM), usual class: cytotoxic | 0.49% of 400,000 active | AID 651635, 2014; note: nearly all actives have a fitted effect of over 40% in size
VP16 counter = VP16 counterscreen qHTS for inhibitors of ROR gamma transcriptional activity; 3.5% of 310,000 active; Potency, µM (series often up to 53.6 µM), most hits filed as inhibitors; AID 2546, 2010; Drosophila S2 Gal4-VP16 UAS-luciferase, luminescence, 20 h;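 note: Gal4-VP16 expression switched on by copper sulfate through the metallothionein promoter; nearly all actives have a fitted effect of over 50% in size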
ATXN2 expr inh = Primary qHTS for Inhibitors of ATXN expression | HEK-293 ATXN2-luciferase reporter, luminescence, 24 h | Potency, µM (top dose mostly 57 µM), most hits filed as inhibitors | 0.72% of 360,000 active; note: nearly all actives have a fitted effect of over 55% in size
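qHTS (up to 57 uM final) was run with 24 h compound exposure of reporter cells at 37 °C. Each well was multiplexed: SteadyGlo luminescence measured ATXN2-luciferase expression after a fluorogenic Gly-Phe-AFC viability readout (25 uM final).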
RORg inh = qHTS for inhibitors of ROR gamma transcriptional activity; Nuclear receptor ROR-gamma (Mus musculus), P51450; 5.4% of 310,000 active; AID 2551, 2010; Potency, µM (doses to about 53.6 µM), hits mostly inhibitors; Drosophila S2 Gal4-RORgamma UAS-luciferase reporter, 20 h; note: nearly all actives have a fitted effect of over 60% in size
Target sequence (P51450 whole entry, looked up, the tested form may be a part): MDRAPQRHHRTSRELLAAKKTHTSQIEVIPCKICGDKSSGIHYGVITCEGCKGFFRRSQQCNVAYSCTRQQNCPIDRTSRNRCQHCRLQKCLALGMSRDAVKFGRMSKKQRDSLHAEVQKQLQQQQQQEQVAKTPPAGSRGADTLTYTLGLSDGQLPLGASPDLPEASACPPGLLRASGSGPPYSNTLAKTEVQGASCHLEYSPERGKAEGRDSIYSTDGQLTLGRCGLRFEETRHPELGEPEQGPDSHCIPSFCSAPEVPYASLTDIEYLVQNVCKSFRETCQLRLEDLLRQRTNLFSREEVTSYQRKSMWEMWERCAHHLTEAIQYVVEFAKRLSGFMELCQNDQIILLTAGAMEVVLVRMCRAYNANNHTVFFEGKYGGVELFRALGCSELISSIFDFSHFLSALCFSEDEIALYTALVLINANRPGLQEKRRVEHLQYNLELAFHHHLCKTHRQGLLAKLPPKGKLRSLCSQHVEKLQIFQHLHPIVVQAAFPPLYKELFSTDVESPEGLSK
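Read-out: Photinus luciferase luminescence; inhibitors lower reporter signal. Insect Schneider cells with Gal4-ROR gamma fusion under metallothionein promoter, UAS reporter; 700 uM final copper sulfate induction, 20 hr, ambient temperature.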
Each line names hits and unclear results; the compound was inactive in the other large screens. Hits are enriched below; roughly 6.3% of the tested compounds scored in any of these assays. Calls come from the whole dose curve; as a rule, active = well fitted curve in the direction sought with a large enough effect; inconclusive = small, poorly fitted or top-dose-only effect, or another doubt; inactive = no such curve, though single readings can be large; an effect the other way counts as inactive or inconclusive.

CC1CCCC(NC(=O)NC(=O)CCl)C1C (configuration not stated)	TGFb inhibitor inconclusive, VP16 counter 5µM, RORg inh 3.2µM
CC1=C(C(=O)N(C)C)CC(CC(=O)NC(c2ccccc2)c2ccccc2)C(=O)N1Cc1ccc(C(C)(C)C)cc1 (configuration not stated)	TGFb inhibitor inconclusive, ATXN viability inconclusive, ATXN2 expr inh inconclusive (no result: VP16 counter, RORg inh)
O=C(NN=c1c(=O)c2ccccc2c1=O)c1ccccc1	HepG2 tox 16µM, TGFb inhibitor 11µM, VP16 counter inconclusive
O=C(NCc1ccc(/C=N\NC(=O)C(=O)Nc2ccccc2Br)o1)C(=O)Nc1ccccc1	VP16 counter inconclusive, RORg inh 11µM (no result: ATXN2 expr inh)
COCC(=O)Nc1cc(C(=O)N2CCN(C3CCCC3)C(=O)C2)c2c(c1)nc(-c1ccncc1)n2C	none (no result: HepG2 tox, TGFb inhibitor, VP16 counter, ATXN2 expr inh, RORg inh)
O=C(CNC(=O)c1ccc(Cl)cc1)OCc1cc(=O)n2ccsc2n1	none (no result: VP16 counter, RORg inh)
Fc1ccccc1NC(=S)NCc1ccccc1	VP16 counter inconclusive, RORg inh inconclusive
Cc1cc(CC(C)C)n(-c2nc3ccccc3c(=O)n2OCC(N)=O)n1	VP16 counter 5.6µM, RORg inh 2.2µM
Cc1cc(C)n(-c2nc(SCC(=O)NCC3CCCO3)c3c4c(sc3n2)CCCC4)n1 (configuration not stated)	RORg inh inconclusive (no result: HepG2 tox, TGFb inhibitor, ATXN viability, ATXN2 expr inh)
CCOC(=O)Cc1nc2ccccc2o1	none (no result: HepG2 tox, TGFb inhibitor, ATXN viability, ATXN2 expr inh)
CCn1c(=O)c2sccc2n2c(CCCC(=O)N3CCN(c4cc(C)ccc4C)CC3)nnc12	none (no result: ATXN viability, VP16 counter, ATXN2 expr inh, RORg inh)
CCC1(C2CCN(C(=O)c3cc(C)cc(C)c3)CC2)NC(=O)N(CCc2scnc2C)C1=O (configuration not stated)	none (no result: HepG2 tox, TGFb inhibitor, VP16 counter, ATXN2 expr inh, RORg inh)
CN(Cc1c(C(=O)N/N=C/c2cccs2)nnn1-c1nonc1N)c1ccccc1	VP16 counter inconclusive, RORg inh 5.6µM
CCOc1ccc(/C=N/NC(=O)C(=O)N2CCCCCC2)c2ccccc12	TGFb inhibitor 7.94µM, ATXN viability inconclusive, ATXN2 expr inh inconclusive (no result: VP16 counter, RORg inh)
O=c1c2cc(Br)ccc2[nH]c(=S)n1Cc1ccccc1	TGFb inhibitor inconclusive, VP16 counter 3.5µM, RORg inh 2.5µM
Cc1ccccc1C(N)c1ccncc1 (configuration not stated)	none (no result: ATXN2 expr inh)
CN(C)c1nc(Cc2ccc(NC(=O)c3ccc(C(F)(F)F)cc3)cc2)nc(N(C)C)c1CC(=O)O	none (no result: HepG2 tox, TGFb inhibitor, ATXN viability, VP16 counter, RORg inh)
Cc1ccccc1CN1C(=O)C(O)(CC(=O)c2cccc(Br)c2)c2ccccc21 (configuration not stated)	HepG2 tox 13µM, TGFb inhibitor 13µM (no result: ATXN viability, VP16 counter, ATXN2 expr inh, RORg inh)
C/C(=N\NC(=O)c1ccc(Cl)cc1)c1cccs1	VP16 counter 15.8µM, ATXN2 expr inh inconclusive, RORg inh 7.08µM
COc1ccc(/C(C)=N/NC(=O)c2nnn(-c3nonc3N)c2CN(C)c2ccccc2)cc1	ATXN viability inconclusive, VP16 counter inconclusive, RORg inh inconclusive
Cc1cccc(C)c1-n1nnnc1C(c1ccccc1)N1CCN(C/C=C/c2ccccc2)CC1 (configuration not stated)	TGFb inhibitor inconclusive (no result: VP16 counter, RORg inh)
CC1(C(=O)Nc2cccc3cccnc23)CCN1C(=O)Cc1ccc(Cl)cc1Cl (configuration not stated)	TGFb inhibitor inconclusive, ATXN viability inconclusive (no result: VP16 counter, RORg inh)
CC(C)c1ccc(/C=C/C(=O)NC(=S)Nc2ccc(CN3CCOCC3)cc2)cc1	TGFb inhibitor inconclusive, ATXN viability inconclusive, VP16 counter 5µM, RORg inh 2.8µM
Cc1ccc(NC(=S)NCC2CCN(C(C)c3ccccc3)C2)cc1 (configuration not stated)	VP16 counter inconclusive, RORg inh inconclusive
COc1ccc(S(=O)(=O)Nc2ccc3c(c2)OCCO3)cc1Cl	TGFb inhibitor inconclusive, VP16 counter inconclusive, RORg inh inconclusive
CCSC(=S)c1c(C)[nH]n(-c2ccccc2)c1=O	TGFb inhibitor inconclusive, ATXN viability inconclusive, VP16 counter 1.1µM, ATXN2 expr inh inconclusive, RORg inh 0.35µM
C/C(=N\NC(=O)c1ccccc1F)c1cccc(NC(=O)c2ccccc2)c1	ATXN viability inconclusive
CC(c1ccc(N(C)C)cc1)c1ccnc2ccccc12 (configuration not stated)	none (no result: ATXN viability, VP16 counter, ATXN2 expr inh, RORg inh)
CCOc1cc(C(=S)N2CCCCC2)ccc1OS(=O)(=O)c1ccc(Br)cc1	ATXN viability inconclusive, RORg inh 7.1µM
Cn1ccnc1C1CCCCN1Cc1nc(-c2ccc(Cl)cc2)no1 (configuration not stated)	VP16 counter inconclusive, RORg inh 10µM (no result: ATXN2 expr inh)
Cn1cccc1/C=C1\SC(=O)N(c2ccc(O)cc2)C1=O	RORg inh 2.8µM
CCN(CC)CCN1CCN(c2cncc(-c3ccc4ccccc4c3)n2)CC1	HepG2 tox 13µM, TGFb inhibitor inconclusive, ATXN viability inconclusive (no result: VP16 counter, RORg inh)
CCCc1cc(=O)n2[nH]c(C)c(-c3ccccc3)c2n1	VP16 counter inconclusive, RORg inh 7.1µM
Cc1cc(C)n(-c2nc(NCC3CCCO3)c3c4c(sc3n2)COC(C)(C)C4)n1 (configuration not stated)	VP16 counter 3.2µM, RORg inh 2.8µM
CCCCCc1n[nH]c2c1CCCC2	TGFb inhibitor inconclusive, RORg inh 10µM (no result: ATXN2 expr inh)
OC[C@@H]1O[C@@H](Oc2ccc(O)cc2)[C@H](O)[C@@H](O)[C@@H]1O	none (no result: HepG2 tox, TGFb inhibitor, ATXN viability, ATXN2 expr inh)
S=C(Nc1ccc(Nc2ccccc2)cc1)NC1CCCCCC1	TGFb inhibitor inconclusive, ATXN viability inconclusive, VP16 counter inconclusive, ATXN2 expr inh inconclusive, RORg inh 1.3µM
CC1=C(C(=O)OCc2ccccc2)C(c2ccccc2OC(F)F)NC(=O)N1 (configuration not stated)	TGFb inhibitor inconclusive
COCCNC(=S)Nc1ccc2nc(N3CCOCC3)cc(C)c2c1	RORg inh inconclusive
S=C(Nc1ccc(Cl)cc1)NC1CCCCC1	TGFb inhibitor inconclusive, VP16 counter 16µM, RORg inh 3.5µM
CN1CCN(c2ccccc2NC(=O)c2ccc([N+](=O)[O-])o2)CC1	HepG2 tox 2.51µM, TGFb inhibitor inconclusive, ATXN viability inconclusive, VP16 counter inconclusive, ATXN2 expr inh inconclusive, RORg inh inconclusive
Cc1cccnc1-c1cccc2c1OC(CNC(=O)/C=C/c1cccs1)C2 (configuration not stated)	none (no result: HepG2 tox, TGFb inhibitor, VP16 counter, ATXN2 expr inh, RORg inh)
COc1cccc(OC)c1/C(O)=C(\C#N)c1nc2ccccc2[nH]1	none
CN(CC1CCCO1)S(=O)(=O)c1ccc(C(=O)Nc2ccc(S(N)(=O)=O)cc2)cc1 (configuration not stated)	none
CCCc1nc(Nc2nc3ccccc3o2)nc(C)c1C(=O)OCC	VP16 counter inconclusive, RORg inh 6.3µM
COc1ccc(C(=O)NCC(c2cccnc2)N2CCc3ccccc32)cc1 (configuration not stated)	TGFb inhibitor inconclusive (no result: ATXN viability, VP16 counter, ATXN2 expr inh, RORg inh)
Cc1cc(C)nc(-n2nc(C)cc2NC(=O)CNC2CCCCC2)n1	TGFb inhibitor inconclusive, VP16 counter 6.31µM, RORg inh 2.51µM
Fc1ccc(Nc2nc(NCc3ccco3)c3ccccc3n2)cc1	HepG2 tox 18µM, TGFb inhibitor inconclusive, ATXN viability 11µM, VP16 counter inconclusive, RORg inh inconclusive (no result: ATXN2 expr inh)

Source: PubChem BioAssay
